In PubChem BioAssay (NCI) one finds growth inhibition data, which are given here for 40 compounds.

The panel holds about 79,000 compounds, 15% with a hit somewhere; the sample as a whole holds those more often. Calls of active or inactive are those of the source. Cut-off read from the data, not from the text of the source: active = growth inhibition above about 70%; inactive = the rest.

The first assay is described as follows: NCI Yeast Anticancer Drug Screen. Data for the rad50 strain (AID 155).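 Note: 0% = growth of vehicle-only cultures of the same strain.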 Conditions: S. cerevisiae rad50 strain growth inhibition; at 50.0 µM; stronger effect = higher value. The method, boiled down:
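Genetically altered yeast (DNA repair pathway); compound treatment; growth inhibition vs vehicle ctrl.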
In the case of `CC(Oc1cc2oc(=O)cc(-c3ccccc3)c2cc1Cl)C(=O)O` (configuration not stated), the growth inhibition was -13.6% (inactive). With `c1cnc2c3ccncc3c3nc(-c4ccncc4)[nH]c3c2c1`, the growth inhibition was -10.2% (inactive). Take `COCC(C)OC(=O)c1ccccc1` (configuration not stated): the growth inhibition is 23.8% (inactive). Regarding `O=C(Nc1ccccc1Cl)c1ccc([N+](=O)[O-])cc1`, the growth inhibition was 11.4% (inactive). In the case of `C=CCc1ccc(OC(=O)CC)c(OC)c1`, the growth inhibition was -8.1% (inactive). The same measure, in the same setting: to `O=Cc1ccccc1Cl` belongs 28% (inactive); to `Cc1ccc(S(=O)(=O)Nc2ccccc2)cc1`, 18% (inactive). The same measure, in the same setting: to `CN1CCCC2[C@@H]3CCC4=C(O)C(=O)CC[C@]4(C)C3CC[C@@]21C` (some centres not stated) belongs 9.05% (inactive). For the compound `CN(C)CCCNc1ncnc2nc[nH]c12`, the growth inhibition is -25.8% (inactive). Take `N#C/C(N)=C(\C#N)NC=NCc1ccccc1`: the growth inhibition is -10.8% (inactive).

As to `c1ccc2c(c1)NC(N1CCCCC1)=Nc1ncncc1-2`, the growth inhibition is 14.8% (inactive).

As for `O=C1C(Cl)N(c2ccc([N+](=O)[O-])cc2)C1c1c[nH]c2ccccc12` (configuration not stated), the growth inhibition was -4.2% (inactive). As to `OC1CN(c2ccccc2)CC(O)CN(c2ccccc2)C1` (configuration not stated), the growth inhibition is -8.1% (inactive). For the compound `CC(=O)CC(=O)NCCN(C)C`, the growth inhibition is -23.6% (inactive). In the case of `COc1ccc(NC(=O)Nc2ccc(Br)cc2)cc1`, the growth inhibition was -9.55% (inactive).

`C[C@@H]1CC[C@]2(C(=O)O)CC[C@]3(C)C(=CC[C@@H]4[C@@]5(C)CC[C@H](O)C(C)(C)[C@@H]5CC[C@]43C)[C@@H]2[C@]1(C)O`: the growth inhibition was 27.1% (inactive). For `OCC1NCCC(O)C1OC1OC(CO)C(O)C(O)C1O` (configuration not stated), the growth inhibition is 5.25% (inactive). As for `NC(N)=NS(=O)(=O)c1ccc(NC(=O)c2ccc(Cl)c3c(Nc4ccc(S(=O)(=O)N=C(N)N)cc4)c4ccccc4nc23)cc1`, the growth inhibition is 32.2% (inactive). As for `Cc1cccc(C)c1NC(=O)C(=O)/C(=C(\N)c1ccccc1)c1ccccc1`, the growth inhibition was -14.3% (inactive). `CCCC1CN2CCc3cc(OC)c(OC)cc3C2CC1=O` (configuration not stated): the growth inhibition was 4.6% (inactive). On to `CCC[CH2][Sn]([C]#[C][Sn]([CH2]CCC)([CH2]CCC)[CH2]CCC)([CH2]CCC)[CH2]CCC`, for which the growth inhibition was 99.6% (active). With `O=[N+]([O-])c1cc2c(cc1O)[nH]c1cccc([N+](=O)[O-])c12`, the growth inhibition is -2.25% (inactive).

A further assay is described as follows: NCI Yeast Anticancer Drug Screen. Data for the mec2-1 strain (AID 157). Conditions: S. cerevisiae mec2-1 strain, at 50.0 µM, stronger effect = higher value. The method, boiled down: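 Yeast mec2-1 mutant treated with compound. Readout: growth inhibition vs vehicle controls.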
Consider `N#CCC(=O)O`, for which the growth inhibition was 6.5% (inactive).

Turning to `O=C(/C=C(/CC(=O)c1ccccc1)C(=O)c1ccccc1)c1ccccc1`, the growth inhibition is -22.9% (inactive). In the case of `CCCCCCCCCCCCP(=O)(O)O`, the growth inhibition is -24.1% (inactive). Turning to `O=C1CCC(=O)N1CCc1cccc2ccccc12`, the growth inhibition was -1.1% (inactive). Regarding `O=C(O)/C=C/C(=O)Nc1ccc(Cl)cc1C(=O)c1ccccc1`, the growth inhibition was 9.1% (inactive). Take `N[N+]1(CCS(N)(=O)=O)CCOCC1`: the growth inhibition was -12.6% (inactive). `NC(=S)c1ccccn1`: the growth inhibition is 11.4% (inactive). For the compound `CC(C)Oc1ccc(CCOC(=O)Nc2cccc3ccccc23)cc1`, the growth inhibition is 0.85% (inactive).

With `C[Si](C)(C)O[Si](C)(C)CCl`, the growth inhibition is -12.4% (inactive).

As for `CC(C)(C)c1cc(-c2cc(C(C)(C)C)nc(N)n2)nc(N)n1`, the growth inhibition is -14.1% (inactive). As for `NC(CSS(=O)(=O)O)C(=O)O` (configuration not stated), the growth inhibition was -2.4% (inactive). For `O=[N+]([O-])c1ccc(CN2CCC(C(=S)Nc3ccccc3)=C2c2ccccc2)cc1`, the growth inhibition was 0.3% (inactive).

Regarding `CCCCNC(=O)CCC(NS(=O)(=O)c1ccc(C)cc1)C(=O)NCCCC` (configuration not stated), the growth inhibition is 2.1% (inactive). As to `COc1c(C=O)c2c(c(OC)c1OC)-c1ccc(OC)c(=O)cc1[C@@H](NC(C)=O)CC2`, the growth inhibition was -9.6% (inactive). Regarding `CCC(=O)OCC(OC(=O)CC)c1ccccc1` (configuration not stated), the growth inhibition is -22.6% (inactive). On the same count and under the same terms, to `CC(=O)NC1CC2c3ccccc3C1([N+](=O)[O-])c1ccccc12` (configuration not stated) belongs 17.6% (inactive). Consider `CCNC1CC(C(C)(C)NCC)CC=C1C` (configuration not stated), for which the growth inhibition was -25.2% (inactive). Consider `COC(=O)C1=C(C(=O)OC)C(=Nc2ccccc2)c2ccccc2C1=O`, for which the growth inhibition is 35.3% (inactive). Same read-out and setting: the figure for `CC(Oc1cc2oc(=O)cc(-c3ccccc3)c2cc1Cl)C(=O)O` (configuration not stated) is 9.45% (inactive). As for `c1cnc2c3ccncc3c3nc(-c4ccncc4)[nH]c3c2c1`, the growth inhibition is -12.8% (inactive). In the case of `COCC(C)OC(=O)c1ccccc1` (configuration not stated), the growth inhibition is -0.8% (inactive).

`O=C(Nc1ccccc1Cl)c1ccc([N+](=O)[O-])cc1`: the growth inhibition is 15.4% (inactive).

With `C=CCc1ccc(OC(=O)CC)c(OC)c1`, the growth inhibition was -22.4% (inactive).

For `O=Cc1ccccc1Cl`, the growth inhibition was 12.9% (inactive).

Take `Cc1ccc(S(=O)(=O)Nc2ccccc2)cc1`: the growth inhibition is -27.9% (inactive). Regarding `CN1CCCC2[C@@H]3CCC4=C(O)C(=O)CC[C@]4(C)C3CC[C@@]21C` (some centres not stated), the growth inhibition is -6.05% (inactive).

`CN(C)CCCNc1ncnc2nc[nH]c12`: the growth inhibition is -43.7% (inactive). Turning to `N#C/C(N)=C(\C#N)NC=NCc1ccccc1`, the growth inhibition is -18.6% (inactive). For `c1ccc2c(c1)NC(N1CCCCC1)=Nc1ncncc1-2`, the growth inhibition is -8.15% (inactive). With `O=C1C(Cl)N(c2ccc([N+](=O)[O-])cc2)C1c1c[nH]c2ccccc12` (configuration not stated), the growth inhibition was -38.6% (inactive). Turning to `OC1CN(c2ccccc2)CC(O)CN(c2ccccc2)C1` (configuration not stated), the growth inhibition is 2.35% (inactive).

Regarding `CC(=O)CC(=O)NCCN(C)C`, the growth inhibition was -43% (inactive). Consider `COc1ccc(NC(=O)Nc2ccc(Br)cc2)cc1`, for which the growth inhibition was 5.7% (inactive). For the compound `C[C@@H]1CC[C@]2(C(=O)O)CC[C@]3(C)C(=CC[C@@H]4[C@@]5(C)CC[C@H](O)C(C)(C)[C@@H]5CC[C@]43C)[C@@H]2[C@]1(C)O`, the growth inhibition is 38.5% (inactive). `OCC1NCCC(O)C1OC1OC(CO)C(O)C(O)C1O` (configuration not stated): the growth inhibition is -22.1% (inactive).

As for `NC(N)=NS(=O)(=O)c1ccc(NC(=O)c2ccc(Cl)c3c(Nc4ccc(S(=O)(=O)N=C(N)N)cc4)c4ccccc4nc23)cc1`, the growth inhibition was 31.6% (inactive). The same measure, in the same setting: the figure for `Cc1cccc(C)c1NC(=O)C(=O)/C(=C(\N)c1ccccc1)c1ccccc1` is -9.5% (inactive); for `CCCC1CN2CCc3cc(OC)c(OC)cc3C2CC1=O` (configuration not stated) it is 23.6% (inactive); for `CCC[CH2][Sn]([C]#[C][Sn]([CH2]CCC)([CH2]CCC)[CH2]CCC)([CH2]CCC)[CH2]CCC` it is 98.8% (active). As to `O=[N+]([O-])c1cc2c(cc1O)[nH]c1cccc([N+](=O)[O-])c12`, the growth inhibition was -11.4% (inactive).
